Assay outcomes from PubChem BioAssay.
Most compounds without a hit are left out; they make up all but 7.7% or so of the library.
Tb PYK inh – qHTS of Trypanosoma Brucei Inhibitors; pyruvate kinase (Trypanosoma brucei), Q57TT1; TbPYK enzyme, Kinase-Glo Plus ATP luminescence, 45 min; Potency, µM (doses to about 76.8 µM), without a hit: at the top dose activity, negative = inhibition, most hits filed as inhibitors; hit rate 0.12% among 410,000; further: potency means the concentration at half of the fitted maximal effect; nearly all actives have a fitted effect of over 50% in size
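In this concentration-response screen, enzyme-free wells defined baseline while DMSO plates tracked drift. Each reaction combined TbPYK, substrate, compound and 130 uM ADP for 45 min at room temperature. Kinase-Glo Plus luminescence gave the signal.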
Giardia FBPA inh – qHTS Assay for Inhibitors of Fructose-1,6-bisphosphate Aldolase from Giardia Lamblia; A8B2U2; purified Giardia FBPA; Potency, µM (titrated, usually from 59.6 µM), for inactives: at the top dose activity, negative = inhibition, usual class: inhibitors; hit rate 0.71% among 290,000; further: potency means the concentration at half of the fitted maximal effect; nearly all actives have a fitted effect of over 55% in size
Target sequence (A8B2U2 whole entry, looked up): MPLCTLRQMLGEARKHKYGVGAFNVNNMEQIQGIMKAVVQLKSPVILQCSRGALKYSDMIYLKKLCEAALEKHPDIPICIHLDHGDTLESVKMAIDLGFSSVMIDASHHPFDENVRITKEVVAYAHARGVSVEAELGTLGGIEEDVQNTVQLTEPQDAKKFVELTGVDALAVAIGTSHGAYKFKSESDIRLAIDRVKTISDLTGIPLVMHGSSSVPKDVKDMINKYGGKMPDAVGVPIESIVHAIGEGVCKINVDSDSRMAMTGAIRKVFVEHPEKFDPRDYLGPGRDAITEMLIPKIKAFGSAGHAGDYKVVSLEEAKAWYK
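40 nM FBPA preincubated 10 min at RT with compound (up to 57.5 uM final), then substrate plus GAPDH/TPI/NAD/arsenate coupling and diaphorase/resazurin added. Fluorescence read after 20 min at RT, 525/598 nm.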
Sm TGR block – qHTS Assay for the Inhibitors of Schistosoma Mansoni Peroxiredoxins; Schistosoma mansoni thioredoxin glutathione reductase (TGR), Q962Y6; purified TGR, DTNB reduction, TNB absorbance 405 nm; Potency, µM (series often up to 114 µM), without a hit: at the highest dose activity change, negative = inhibition, actives largely listed as inhibitors; hit rate 3% among 360,000; AID 485364, 2010; further: potency means the concentration at half of the fitted maximal effect; nearly all actives have a fitted effect of over 60% in size
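First, TGR (20 nM dispensed) and NADPH were mixed with compound. Second, a 15 min room-temperature incubation followed. Third, further NADPH and then DTNB were added to start the reaction. Finally, TNB absorbance was monitored kinetically.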
HCMV inh – qHTS Assay for inhibitors of the human cytomegalovirus (HCMV). HFF cells, HCMV-luciferase reporter, 72 h; stronger effect = lower value. activity change, negative = inhibition, % at 57.5 µM. hit rate 4.5% among 410,000. AID 1259415, 2018; in the data active means activity change below about -60%; inconclusive means no clear call, values can overlap the other calls; inactive means above about -39%
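After 16 h attachment at 37C, HFF cells received test compound and HCMV-luciferase (1 PFU/cell); reporter luminescence read 72 h later, data normalized against buffer-only and known inhibitor Salinomycin.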
FMDV antiviral – High Throughput Screening for Foot and Mouth Disease Virus Antivirals; Potency, µM (series often up to 57.9 µM), for the others: at the highest dose activity change, negative = inhibition, most hits filed as inhibitors; FMDV antiviral cell-based qHTS; hit rate 1.2% among 410,000; calls by dose curve; tested in HEK293T cells; further: read-out not given here; potency means the concentration at half of the fitted maximal effect; nearly all actives have a fitted effect of over 45% in size
RE007 growth inh – qHTS Assay for Inhibitors of the HIV-1 protein Vpr; hit rate 0.21% among 360,000; S. pombe RE007 Vpr strain, BacTiter-Glo ATP luminescence, 24 h; Potency, µM (series often up to 92.2 µM), for the others: at the highest dose activity change, negative = less growth, hits mostly inhibitors; AID 651644, 2012; active means well fitted falling curve with a large enough effect; inconclusive means small, poorly fitted or top-dose-only effect; inactive means no such curve, though single readings can be large or run the other way; further: potency means the concentration at half of the fitted maximal effect; nearly all actives have a fitted effect of over 50% in size
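Fission yeast strain RE007, carrying one chromosomally integrated HIV-1 vpr copy, was seeded at OD 0.01 in PMG+AL medium with 23 nL pinned compound. After 24 h at 30 °C and 99% humidity, viability was read by BacTiter-Glo luminescence.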
* marks the source's active call; other numbers are inactive results; ! = not confirmed by another sample. Unless noted, the call rests on the fitted dose curve; in most records, active means well fitted curve in the direction sought with a large enough effect; inconclusive means small, poorly fitted or top-dose-only effect, or another doubt; inactive means no such curve, though single readings can be large; an effect the other way counts as inactive or inconclusive. On the % scale 0 is the no-effect control and ±100 the full control effect.

`C#CCOCCOCCOCCNc1nc(N2CCN(C(=O)CCCCCCCCCCNC(=O)Cn3cc(CCCCCN)nn3)CC2)nc(N2CCN(C(=O)CCCCCCCCCCNC(=O)[C@H]([C@@H](C)CC)n3cc(CCCCCN)nn3)CC2)n1` gave Tb PYK inh 1.4%, Sm TGR block 44.7µM*, FMDV antiviral inconclusive and RE007 growth inh 8.5%.
Cc1ccc(C(=O)C2=C(O)C(=O)N(c3ncccn3)C2c2cccc(Cl)c2)o1 (configuration not stated) was read as Giardia FBPA inh -25.6% and Sm TGR block 11.2µM*.
COc1ccccc1CNC(=O)c1ccc2nc(CCc3ccccc3)oc2c1 was read as Tb PYK inh 0.8%, Sm TGR block -7.9%, HCMV inh 5.8 and FMDV antiviral -15.8%.
Screening Cc1ccc(/C=C/C(=O)Nc2cccc(S(=O)(=O)N3CCOCC3)c2)o1 returned Tb PYK inh inconclusive, Giardia FBPA inh -18.3%, Sm TGR block 11.2µM*, HCMV inh 4.1, FMDV antiviral 23.7% and RE007 growth inh -12.7%.
N#C/C(=C\c1cccnc1)C(=O)Nc1ccc(C(=O)O)cc1 was read as Tb PYK inh -4.2%, Giardia FBPA inh -3.6%, Sm TGR block 11.2%, HCMV inh 26.7, FMDV antiviral 32.6% and RE007 growth inh -2.1%.
`COc1ccccc1-c1ccc(/C=C2/C=C(CC(C)C)OC2=O)o1` gave Tb PYK inh -10.5%, Giardia FBPA inh -8.8%, Sm TGR block 35.5µM*, HCMV inh -6.6, FMDV antiviral -5.5% and RE007 growth inh -25.8%.
Screening CCOC(=O)c1c(C)oc2c1c1c(c3ccccc32)OCN(CCCC(=O)O)C1 returned Tb PYK inh 1.1%, Giardia FBPA inh inconclusive, Sm TGR block -1.6%, HCMV inh 124.7, FMDV antiviral 25.2% and RE007 growth inh -9.1%.
For CC(=O)c1cccc(NC(=O)/C=C/c2ccc([N+](=O)[O-])s2)c1 the results were Tb PYK inh -4.2%, Giardia FBPA inh -3.0%, Sm TGR block 4.3%, HCMV inh -95.9*, FMDV antiviral inconclusive and RE007 growth inh -7.1%.
Screening Nc1ncnc(NC2CCS(=O)(=O)C2)c1[N+](=O)[O-] (configuration not stated) returned Tb PYK inh 3.8%, Giardia FBPA inh 1.1%, Sm TGR block 10.4%, HCMV inh -24.0, FMDV antiviral -5.8% and RE007 growth inh -1.5%.
`CC(=O)NC(c1ccco1)c1cc(F)c2cccnc2c1O` (configuration not stated) gave Tb PYK inh -11.9%, Sm TGR block inconclusive, HCMV inh -66.9* and FMDV antiviral -23.3%.
COc1cccc(Cn2c(=O)cc(C)c3c(C)nn(C)c32)c1 was read as Tb PYK inh 4.3%, Sm TGR block -3.8%, HCMV inh -19.9 and FMDV antiviral inconclusive.
For COc1ccc2[nH]cc(CCNC(=O)c3cnn(-c4ccccc4Cl)c3C3CCN(C(=O)OC(C)(C)C)CC3)c2c1 the results were Tb PYK inh -3.2%, Sm TGR block -18.0%, HCMV inh -25.9 and FMDV antiviral -23.7%.
Screening COc1ccc(NS(=O)(=O)c2cc(NC(=O)c3ccc(C)o3)ccc2N2CCCCC2)cc1 returned Tb PYK inh 1.3%, Giardia FBPA inh 1.3%, Sm TGR block -1.6%, HCMV inh -89.9*, FMDV antiviral 67.1% and RE007 growth inh -10.9%.
`C[N+](C)(CCCCCC[N+](C)(C)C1c2ccccc2-c2ccccc21)C1c2ccccc2-c2ccccc21` gave Tb PYK inh 3.0%.
Screening COc1ccc(N(C(=O)c2ccco2)C(C(=O)NC2CCCCC2)c2cccs2)cc1OC (configuration not stated) returned Tb PYK inh -9.5%, Giardia FBPA inh 3.2%, Sm TGR block -8.0%, HCMV inh -2.1, FMDV antiviral 14.3% and RE007 growth inh 16.3%.
`O=C(Nc1ccc2nc(-c3ccccc3)[nH]c2c1)c1cccs1` gave Tb PYK inh -1.4%, Giardia FBPA inh -16.6%, Sm TGR block 0.0%, HCMV inh -79.4* and RE007 growth inh 2.6%.
O=[N+]([O-])c1ccc(N=Nc2ccc(O)cc2O)cc1 was read as Tb PYK inh 8.0%, Giardia FBPA inh 0.4%, Sm TGR block -3.3%, HCMV inh -99.4*, FMDV antiviral 10.1% and RE007 growth inh 0.3%.
O=C(CNCc1ccccc1Cl)Nc1ccccc1N1CCCCC1 was read as Tb PYK inh 17.0%, Giardia FBPA inh inconclusive, HCMV inh -12.5, FMDV antiviral -21.8% and RE007 growth inh 3.2%.
COc1ccccc1N(CC(=O)Nc1cc(C)cc(C)c1)S(C)(=O)=O was read as Tb PYK inh 6.7%, Sm TGR block -2.2%, HCMV inh -27.3 and FMDV antiviral -7.9%.
`CN(CCCNC(=O)c1cc2c(=O)n(C)c3ccccc3c2s1)Cc1ccccc1` gave Tb PYK inh -8.1%, Sm TGR block -28.9%, HCMV inh 10.5 and FMDV antiviral -19.7%.
Screening Fc1ccc(-n2ncc3c(Nc4cccc(Cl)c4)ncnc32)cc1 returned Tb PYK inh -14.9%, Sm TGR block 5.3%, HCMV inh -65.6* and FMDV antiviral 22.0%.
Screening Cc1ccc(S(=O)(=O)NCc2ccc(C(=O)N3CCN(c4ccc([N+](=O)[O-])cc4)CC3)cc2)cc1 returned Tb PYK inh 1.4%, Sm TGR block 2.3%, HCMV inh -98.3*, FMDV antiviral inconclusive and RE007 growth inh -4.0%.
Screening COc1cc2c(cc1OC)C(COc1ccc(F)cc1)NCC2 (configuration not stated) returned Tb PYK inh 0.3%, Giardia FBPA inh -8.4%, Sm TGR block -28.1%, HCMV inh inconclusive, FMDV antiviral -24.1% and RE007 growth inh 6.3%.
`CCN(CC)S(=O)(=O)c1ccc2c(c1)c(=O)c(C(=O)N1CCN(c3ccccc3OC)CC1)cn2C` gave Tb PYK inh 5.8%, Sm TGR block -5.0%, HCMV inh -1.1 and FMDV antiviral 6.1%.
Screening O=C(Nc1cccc(F)c1)c1cc(S(=O)(=O)NCCC2=CCCCC2)ccc1F returned Tb PYK inh -11.7%, Giardia FBPA inh -1.4%, Sm TGR block -10.5%, HCMV inh -72.5*, FMDV antiviral -1.5% and RE007 growth inh 20.3%.
CCCCn1c(=O)c2oc3ccccc3c2n(Cc2ccc(C)cc2)c1=O was read as Tb PYK inh -1.1%, Sm TGR block 3.0%, HCMV inh 13.4 and FMDV antiviral -14.1%.
`Clc1cccc(Cl)c1C[n+]1ccc2ccccc2c1` gave Tb PYK inh 0.4%, Giardia FBPA inh -4.4%, Sm TGR block -4.0%, HCMV inh -94.0*, FMDV antiviral -23.4% and RE007 growth inh 4.0%.
